13 compounds from PubChem BioAssay (NCI) can be followed below.

Where “and” joins values, the source holds several entries; their conditions need not be identical. Equal entries are not always repeated. Compounds without any hit were thinned out: in the full panel of roughly 83,000, 20% have a hit.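 Treatment: one concentration, 48 hours, 96-well format. Scoring: percent growth, with anything below 10 considered active.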 Calls of active or inactive are those of the source.

Among the test systems are T-47D breast; BT-549 breast; MDA-MB-435 melanoma; SW-620 colon; MCF7 breast; HCT-116 colon; HCC-2998 colon; KM12 colon.
Test in all cases: NCI-60 one-dose screen, 48 h (100 = growth as untreated, 0 = no growth, -100 = all killed)
Details in all cases: 10 µM unless noted

Consider `CC1(C)OC(=O)C(=Cc2ccc(C#N)cc2)C(=O)O1`, for which the growth with T-47D breast is 86.4% (inactive) and 102% (inactive); with BT-549 breast, 109% (inactive) and 103% (inactive); in the assay on MDA-MB-435 melanoma, 108% (inactive) and 105% (inactive); with SW-620 colon it was 100% (inactive) and 104% (inactive); with MCF7 breast, 104% (inactive) and 95.6% (inactive); in the assay with HCT-116 colon, 96.5% (inactive) and 108% (inactive). Moreover, the growth in the assay on HCC-2998 colon is 112% (inactive) and 105% (inactive); in the assay with KM12 colon it was 105% (inactive) and 115% (inactive).

Consider `N=c1sc2ccccc2n1CC(=O)O`, for which the growth is 95.8% (inactive) in the assay on T-47D breast; 99.2% (inactive) in the assay on BT-549 breast; 113% (inactive) with MDA-MB-435 melanoma; 103% (inactive) in the assay on SW-620 colon; 99% (inactive) in the assay with MCF7 breast; 95.7% (inactive) in the assay on HCT-116 colon. The growth was 108% (inactive) with HCC-2998 colon and 106% (inactive) in the assay with KM12 colon.

`Cc1ccc2cccc([N+](=O)[O-])c2n1`: the growth with T-47D breast was 97.4% (inactive) and 97.8% (inactive); with BT-549 breast, 121% (inactive) and 93.5% (inactive); in the assay on MDA-MB-435 melanoma, 110% (inactive) and 108% (inactive); in the assay on SW-620 colon, 119% (inactive) and 103% (inactive); with MCF7 breast, 105% (inactive) and 95.7% (inactive); in the assay on HCT-116 colon it was 114% (inactive) and 97.7% (inactive). The growth is 102% (inactive) and 103% (inactive) with HCC-2998 colon; 111% (inactive) and 107% (inactive) in the assay with KM12 colon.

Consider `Cc1c(Cl)c(C)c(Cc2c(C)c(Cl)c(C)c(Cl)c2O)c(O)c1Cl`, for which the growth was 1.53% (active) with T-47D breast; 22.6% (inactive) in the assay on BT-549 breast; 7.62% (active) in the assay on MDA-MB-435 melanoma; 17.1% (inactive) in the assay with SW-620 colon; 1.6% (active) with MCF7 breast; 3.19% (active) in the assay with HCT-116 colon. For the same compound, the results for the growth in the assay on HCC-2998 colon and in the assay on KM12 colon were 25.7% (inactive) and 15.7% (inactive), respectively.

For `O=[N+]([O-])c1cccc2ccc(N/N=C/c3ccccc3O)nc12`, the growth is 38.1% (inactive) and 78% (inactive) in the assay with T-47D breast; 68.6% (inactive) and 103% (inactive) with BT-549 breast; 101% (inactive) and 106% (inactive) with MDA-MB-435 melanoma; 21.7% (inactive) and 96.4% (inactive) in the assay on SW-620 colon; 42.5% (inactive) and 61.7% (inactive) in the assay on MCF7 breast; 20.8% (inactive) and 67.8% (inactive) in the assay on HCT-116 colon. The growth was 110% (inactive) with HCC-2998 colon; 86.8% (inactive) and 84.3% (inactive) with KM12 colon.

For `N=C(N=C(N)N)N1CCOCC1`, the growth in the assay with T-47D breast was 91.2% (inactive) and 95.4% (inactive); with BT-549 breast, 115% (inactive) and 103% (inactive); in the assay on MDA-MB-435 melanoma, 108% (inactive) and 106% (inactive); in the assay with SW-620 colon, 96.3% (inactive) and 103% (inactive); with MCF7 breast it was 92.9% (inactive) and 91.5% (inactive); in the assay with HCT-116 colon, 104% (inactive) and 96.4% (inactive). Also, the growth in the assay on HCC-2998 colon was 109% (inactive) and 97.1% (inactive); in the assay on KM12 colon it was 105% (inactive) and 100% (inactive).

Turning to `Cc1cc(-c2ccc(N=Nc3c(C)nn(-c4ccc(S(=O)(=O)O)cc4)c3O)c(C)c2)ccc1N=Nc1ccc(O)c(C(=O)O)c1`, the growth with T-47D breast was 99.7% (inactive); in the assay on BT-549 breast, 98.5% (inactive); in the assay with MDA-MB-435 melanoma it was 110% (inactive); with SW-620 colon, 98.8% (inactive); in the assay on MCF7 breast, 94% (inactive); in the assay with HCT-116 colon it was 99.8% (inactive). For the same compound, the values for the growth in the assay with HCC-2998 colon and with KM12 colon were 94% (inactive) and 96.1% (inactive), respectively.

With `COc1ccc(/C=C/C(=O)O)cc1OC`, the growth with T-47D breast was 107% (inactive) and 106% (inactive); in the assay with BT-549 breast, 107% (inactive) and 111% (inactive); in the assay with MDA-MB-435 melanoma, 109% (inactive) and 112% (inactive); with SW-620 colon, 103% (inactive) and 102% (inactive); in the assay on MCF7 breast, 97.9% (inactive) and 102% (inactive); in the assay on HCT-116 colon, 99.5% (inactive) and 105% (inactive). The growth is 119% (inactive) and 102% (inactive) with HCC-2998 colon; 109% (inactive) in the assay on KM12 colon.

`CCC(=O)Oc1ccc(OCc2ccccc2)cc1`: the growth is 113% (inactive) and 89.5% (inactive) in the assay with T-47D breast; 73.4% (inactive) with BT-549 breast; 96.9% (inactive) and 82.1% (inactive) in the assay on MDA-MB-435 melanoma; 90.2% (inactive) and 79.7% (inactive) in the assay on SW-620 colon; 91.4% (inactive) and 88.5% (inactive) in the assay on MCF7 breast; 99.7% (inactive) and 102% (inactive) with HCT-116 colon. Moreover, the growth was 84.4% (inactive) and 87.7% (inactive) in the assay on HCC-2998 colon; 86.5% (inactive) and 89.6% (inactive) in the assay on KM12 colon.

For the compound `O=C(c1ccncc1)c1c(Cc2ccccc2)ccc2ccccc12`, the growth was 113% (inactive) in the assay with T-47D breast; -7.98% (active) in the assay with BT-549 breast; 83.2% (inactive) with MDA-MB-435 melanoma; 90.4% (inactive) in the assay with SW-620 colon; 101% (inactive) in the assay with MCF7 breast; 82% (inactive) with HCT-116 colon. Besides, the results for the growth in the assay with HCC-2998 colon and in the assay on KM12 colon were 37.3% (inactive) and 102% (inactive), respectively.

On to `CCOC(=O)C1=CC(=O)CC(C)(C)O1`, for which the growth with T-47D breast was 110% (inactive) and 107% (inactive); in the assay with BT-549 breast, 99.2% (inactive) and 117% (inactive); with MDA-MB-435 melanoma it was 119% (inactive) and 111% (inactive); in the assay with SW-620 colon, 96.5% (inactive) and 105% (inactive); with MCF7 breast, 109% (inactive); in the assay with HCT-116 colon, 96.8% (inactive) and 110% (inactive). In addition, the growth is 102% (inactive) and 108% (inactive) in the assay on HCC-2998 colon; 107% (inactive) and 76.9% (inactive) in the assay on KM12 colon.

On to `Nc1ccccc1SC1CC(=O)N(c2ccc(I)cc2)C1=O` (centres undefined), for which the growth is 82.3% (inactive) in the assay with T-47D breast; 91.6% (inactive) in the assay with BT-549 breast; 91.8% (inactive) with MDA-MB-435 melanoma; 93.3% (inactive) with SW-620 colon; 86.5% (inactive) in the assay with MCF7 breast; 95.3% (inactive) in the assay with HCT-116 colon. The growth in the assay on HCC-2998 colon was 103% (inactive); in the assay with KM12 colon it was 79.1% (inactive).

For `COc1ccc(/C=N/NC(N)=S)cc1`, the growth in the assay with T-47D breast is 85.6% (inactive); in the assay with BT-549 breast, 104% (inactive); in the assay on MDA-MB-435 melanoma it was 100% (inactive); with SW-620 colon it was 125% (inactive); in the assay on MCF7 breast it was 103% (inactive); in the assay on HCT-116 colon, 89.3% (inactive). Moreover, the values for the growth in the assay with HCC-2998 colon and in the assay on KM12 colon were 90.7% (inactive) and 119% (inactive), respectively.
